Hits are enriched below; roughly 7.3% of the tested compounds scored in any of these assays.
Luciferase inh: Firefly luciferase inhibition profiling of diverse chemical library using quantitative high-throughput screening; 76,000 compounds, 2.5% hits; Potency, µM (titrated, usually from 115 µM), usual class: inhibitors; purified P. pyralis luciferase, luminescence, biochemical; also: potency is read from the fitted curve at half-maximal effect; nearly all actives have a fitted effect of over 65% in size
Target sequence (P08659 whole entry, looked up): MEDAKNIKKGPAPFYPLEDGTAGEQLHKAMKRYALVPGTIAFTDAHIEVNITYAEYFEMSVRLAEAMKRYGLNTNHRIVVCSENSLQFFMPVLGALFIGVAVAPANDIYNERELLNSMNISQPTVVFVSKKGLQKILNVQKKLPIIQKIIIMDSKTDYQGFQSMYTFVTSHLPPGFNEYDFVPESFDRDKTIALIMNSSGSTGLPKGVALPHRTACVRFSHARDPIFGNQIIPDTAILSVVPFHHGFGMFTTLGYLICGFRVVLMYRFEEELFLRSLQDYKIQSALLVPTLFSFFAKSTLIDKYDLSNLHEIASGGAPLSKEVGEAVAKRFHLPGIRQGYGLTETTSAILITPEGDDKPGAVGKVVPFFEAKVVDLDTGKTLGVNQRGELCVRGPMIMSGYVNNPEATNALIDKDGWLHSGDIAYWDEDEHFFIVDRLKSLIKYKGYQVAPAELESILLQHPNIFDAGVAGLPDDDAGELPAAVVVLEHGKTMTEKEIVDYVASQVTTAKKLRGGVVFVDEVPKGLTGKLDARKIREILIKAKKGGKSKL
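Cell-free enzyme assay, 10nM P. pyralis luciferase, luciferin and ATP each at 10uM. Inhibition profiled over a 6-point titration, read as luminescence.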
IP6K1 inh: Primary qHTS assay for small molecule inhibitors of Inositol hexaphosphate kinase 1 (IP6K1) | Inositol hexakisphosphate kinase 1 (Homo sapiens), Q92551 | IP6K1 kinase, ADP-Glo luminescence, 2 h; stronger effect = lower value | activity change, % (series mostly up to about 58 µM) | 140,000 compounds, 0.81% hits | AID 1645851, 2021; in the data active = activity change below about -25%
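ADP-Glo luminescence measures ADP made by human IP6K1 during a 2 h RT reaction with ATP/IP6 (mix at 1.3 mM/130 uM); top library doses 57.5 and 19.1 uM final.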
HEK293 tox: Cytotoxic Profiling in HEK 293 Cell Line of Diverse Libraries Using Quantitative High-Throughput Screening; HEK 293 viability, ATP luminescence (CellTiter-Glo), 48-72 h; 94,000 compounds, 6.6% hits; AID 1345083, 2018; Potency, µM (titrated, usually from 115 µM), without a hit: at the top dose activity change, negative = cytotoxicity, hits mostly inhibitors; also: potency is read from the fitted curve at half-maximal effect; nearly all actives have a fitted effect of over 60% in size
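Viability of HEK 293 cells, plated at 250 cells/well, was judged by cellular ATP after compound treatment for 48 or 72 hr. Luminescence was imaged 10 min after CellTiter-Glo addition at room temperature.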
3T3 cytotox: Cytotoxic Profiling in NIH 3T3 Cell Line of Diverse Libraries Using Quantitative High-Throughput Screening | 94,000 compounds, 4.3% hits | Potency, µM (series often up to 96.7 µM), for inactives: at the top dose activity change, negative = cytotoxicity, actives largely listed as inhibitors | NIH 3T3 viability, CellTiter-Glo ATP luminescence, 48-72 h; also: potency is read from the fitted curve at half-maximal effect; nearly all actives have a fitted effect of over 55% in size
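Viability of NIH 3T3 cells after 48 or 72 hr compound treatment at 37 °C was assessed by CellTiter-Glo, with luminescence imaged following a 10 min room-temperature step.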
SNCA expr inhib: Primary qHTS assay for inhibitors of alpha-synuclein gene (SNCA) expression | HEK-293 SNCA-luciferase knock-in, luminescence, 24 h | Potency, µM (series often up to 57.2 µM), for the others: top-dose activity change, negative = inhibition, usual class: inhibitors | 140,000 compounds, 0.17% hits;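 also: potency is read from the fitted curve at half-maximal effect; plate controls were DMSO cells for no effect and cell-free wells for full effect; nearly all actives have a fitted effect of over 45% in size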
SNCA viab count: GF-AFC viability counterscreen for inhibitors of alpha-synuclein gene (SNCA) expression; HEK-293-SNCA-luc viability, GF-AFC fluorescence, 24 h; Potency, µM (doses to about 57.1 µM), inactives show at the highest dose activity change, negative = cytotoxicity, usual class: cytotoxic; 150,000 compounds, 0.12% hits;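 also: potency is read from the fitted curve at half-maximal effect; 0% = DMSO-treated cells and -100% = medium-only wells without cells; nearly all actives have a fitted effect of over 30% in size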
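Cytotoxicity counterscreen: after 24 h compound treatment of genome-edited SNCA-luciferase HEK-293 cells, live-cell protease substrate GF-AFC read by fluorescence after 30 min; activity scaled between DMSO (0%) and medium-only (-100%), curves Hill-fitted.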
Numbers without * were called inactive; i = inactive; ? = inconclusive; · = no result given; [ ] = another dose, or the depositor's remark. Unless noted, calls follow the shape of the dose curve; as a rule, active = well fitted curve in the direction sought with a large enough effect; inconclusive = small, poorly fitted or top-dose-only effect, or another doubt; inactive = no such curve, though single readings can be large; an effect the other way counts as inactive or inconclusive. Unless noted, % is scaled to controls: 0 for no effect and ±100 for the full control effect.

SMILES	Luciferase inh	IP6K1 inh	HEK293 tox	3T3 cytotox	SNCA expr inhib	SNCA viab count
COc1ccc(-c2ccc3ncc(Nc4ccc5c(c4)OCCO5)n3n2)cc1OC	20µM*	-14.9	44.7µM*	?	35.6%[87.6 µM]	-16.8%[87.6 µM]
COC(=O)[C@@H]1Cc2ncn(Cc3ccccc3)c2CN1C(=O)c1ccc(OC)cc1	i	2.4	-26.8%[172 µM]	-29.8%[174 µM]	-13.1%[87.6 µM]	-14.0%[87.6 µM]
CC(C)NC(=O)c1ccccc1OCC1CCCN(Cc2nccs2)C1 (configuration not stated)	i	-7.3	?	?	?	-27.9%
CNC(=O)[C@@H]1CN(Cc2cccc(Cl)c2F)C[C@H]1CO	i	7.4	i	-2.9%	9.2%	-7.7%
Cc1nn(-c2ccccc2)c(C)c1[C@@H]1C=C[C@@H](NC(=O)c2ccc(N(C)C)cc2)C1	?	10.5	70.8µM*	?	29.7%[87.6 µM]	-15.4%[87.6 µM]
O=C1CN(Cc2ccc(-c3ccsc3)cc2)CCN1c1cc(Cl)ncn1	i	13.6	35.5µM*	?	12.7%	9.6%
CN1CCN(c2cc(=O)c3ccnc(NCc4ccccc4)c3o2)CC1	i	-14.9	i	?	24.6%[87.6 µM]	-2.1%[87.6 µM]
Cc1ccc(-c2noc(-c3nc(-c4ccccn4)no3)n2)cc1	17.8µM*	-9.6	3.9%	i	3.3%	-16.4%
C=CCn1cc2c3c(cccc31)[C@H](CC(C)C)N[C@H](C(=O)NCCCN1CCCC1=O)C2	i	23.1	39.8µM*	?	-28.5%	-12.8%
CN(Cc1ccccc1)Cc1cc(C[C@@H]2CC[C@H](O)[C@@H](CNCc3ccccc3)O2)no1	i	5.6	-25.7%	-14.4%	-14.6%	-9.3%
COc1ccc(Cn2c(=O)c(C(=O)N3CCN(C(=O)c4cccc(OC)c4)CC3)nc3cccnc32)cc1	·	9.7	-22.2%	-36.4%	-17.3%	-13.9%
CC1(C)[C@H](Cc2cc(CC3CCCCC3)on2)C[C@@H]1NC(=O)c1ccco1	i	4.2	25.1µM*	70.8µM*	?	?
COc1ccc(Cn2c(=O)c(C(=O)N3CCN([S+](C)(=O)[O-])CC3)nc3cccnc32)cc1	·	-2.3	i	-12.5%	?	-3.1%
O=C1N[C@@H]2CCN(C(=O)c3ccc(-c4ccccc4)cc3)[C@@H]2C(=O)N1c1ccc(F)cc1	?	2.0	-6.8%[172 µM]	-20.5%[174 µM]	-1.4%[87.6 µM]	4.2%[87.6 µM]
CN(Cc1ccc(F)cc1)Cc1ccc(-c2ccccc2)cc1	i	-6.2	0.4%[172 µM]	-9.0%[138 µM]	26.7%[87.6 µM]	7.1%[87.6 µM]
c1ccc(-c2noc(-c3cncnc3NC3CCc4ccccc43)n2)cc1 (configuration not stated)	i	-5.2	-2.0%	-1.5%	21.3%	6.6%
Cc1ccc(-c2cn3c(n2)N(C(=O)c2nc4ncccn4n2)CCC3)cc1	i	1.8	39.8µM*	-16.0%	112.7%	0.3%
O=C(c1nccnc1C(=O)N1CCC2(CCCNC2)C1)N1CCCCC1 (configuration not stated)	i	12.9	-21.5%	-4.0%	17.0%	-2.8%
Cc1ccc(CC2CCOC3(CCN(C(=O)c4cccs4)CC3)C2)cc1 (configuration not stated)	i	2.1	44.7µM*	?	-14.6%	4.3%
COc1ccc(Nc2ccnc(N3CCC(C(=O)NCC4CC4)CC3)n2)cc1	·	5.8	?	39.8µM*	16.6%	-14.9%[12.5 µM]
O=C(NCc1ccc2c(c1)OCO2)C1CCN(Cc2ccccc2-c2ccccc2F)CC1	·	8.4	?	?	·	·
Cn1ncc2c(C(=O)Nc3cccc(Cl)c3)cc(-c3ccc(Cl)cc3Cl)nc21	·	9.7	22.4µM*	31.6µM*	-29.8%	-27.4%
